# According to the supplement of paper PMC8728848:
# Shown is part of a subset that was picked to be rich in the strongest signals.
# Legend:
# Assay in all cases: glycan array binding signal (z-score within array); higher = stronger binding
# Settings in all cases: glycan notation: IUPAC condensed, linker removed
# Fuc(a1-2)Gal = target: Fuc(a1-2)Gal
# Summary of the method: (§1)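 The binding signal is a Z-score computed within each array and averaged over linkers. Arrays of the same protein sequence at different concentrations or buffers were also averaged together. Data originate from 3228 arrays in the Consortium for Functional Glycomics database, kept only where the protein sequence was available.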
# [1] = target: Fuc(a1-2)Gal(b1-3)GalNAc(b1-4)[Neu5Ac(a2-3)]Gal(b1-4)Glc
# Summary of the method: as §1
# [2] = target: Fuc(a1-2)Gal(b1-3)[Fuc(a1-4)]GlcNAc(b1-2)Man(a1-3)[Fuc(a1-2)Gal(b1-3)[Fuc(a1-4)]GlcNAc(b1-2)Man(a1-6)]Man(b1-4)GlcNAc(b1-4)[Fuc(a1-6)]GlcNAc(b1-4)[Fuc(a1-6)]GlcNAc
# Summary of the method: as §1
# [3] = target: Fuc(a1-2)Gal(b1-4)GlcNAc(b1-2)Man(a1-3)[Fuc(a1-2)Gal(b1-4)GlcNAc(b1-2)Man(a1-6)]Man(b1-4)GlcNAc(b1-4)[Fuc(a1-6)]GlcNAc
# Summary of the method: as §1
# [4] = target: Fuc(a1-2)Gal(b1-4)[Fuc(a1-3)]GlcNAc(b1-3)Gal(b1-4)[Fuc(a1-3)]GlcNAc(b1-3)Gal(b1-4)[Fuc(a1-3)]GlcNAc
# Summary of the method: as §1
# [5] = target: Fuc(a1-2)[Gal(a1-3)]Gal(b1-4)GlcNAc(b1-2)Man(a1-3)[Fuc(a1-2)[Gal(a1-3)]Gal(b1-4)GlcNAc(b1-2)Man(a1-6)]Man(b1-4)GlcNAc(b1-4)GlcNAc
# Summary of the method: as §1
# [6] = target: Fuc(a1-2)[Gal(a1-4)]Gal(b1-4)GlcNAc
# Summary of the method: as §1
# [7] = target: Fuc(a1-3)[Gal(b1-4)]GlcNAc
# Summary of the method: as §1
# [8] = target: Gal(b1-3)GalNAc(a1-3)[Fuc(a1-2)]Gal(b1-4)Glc
# Summary of the method: as §1
# [9] = target: Gal(b1-3)GlcNAc(a1-3)Gal(b1-4)GlcNAc
# Summary of the method: as §1
# [10] = target: Gal(b1-3)GlcNAc(b1-3)Gal(b1-4)GlcNAc(b1-3)Gal(b1-4)GlcNAc(b1-2)[Gal(b1-3)GlcNAc(b1-3)Gal(b1-4)GlcNAc(b1-3)Gal(b1-4)GlcNAc(b1-6)]Man(a1-6)[Gal(b1-3)GlcNAc(b1-3)Gal(b1-4)GlcNAc(b1-3)Gal(b1-4)GlcNAc(b1-2)Man(a1-3)]Man(b1-4)GlcNAc(b1-4)[Fuc(a1-6)]GlcNAc
# Summary of the method: as §1
# [11] = target: Gal(b1-3)[Fuc(a1-4)]GlcNAc(b1-3)Gal(b1-3)[Fuc(a1-4)]GlcNAc
# Summary of the method: as §1
# [12] = target: Gal(b1-3)[Neu5Ac(a2-6)]GlcNAc(b1-4)Gal(b1-4)Glc
# Summary of the method: as §1
# [13] = target: Gal(b1-4)GlcNAc(b1-2)[Gal(b1-4)GlcNAc(b1-4)]Man(a1-3)[GlcNAc(b1-4)][Gal(b1-4)GlcNAc(b1-2)[Gal(b1-4)GlcNAc(b1-6)]Man(a1-6)]Man(b1-4)GlcNAc(b1-4)GlcNAc
# Summary of the method: as §1
# [14] = target: Gal(b1-4)GlcNAc(b1-3)Gal(b1-3)GlcNAc
# Summary of the method: as §1
# [15] = target: Gal(b1-4)GlcNAc(b1-3)Gal(b1-4)GlcNAc(b1-3)Gal(b1-4)GlcNAc
# Summary of the method: as §1
# [16] = target: Gal(b1-4)GlcNAc(b1-3)Gal(b1-4)GlcNAc(b1-3)Gal(b1-4)GlcNAc(b1-3)Gal(b1-4)GlcNAc(b1-2)Man(a1-3)[Gal(b1-4)GlcNAc(b1-3)Gal(b1-4)GlcNAc(b1-3)Gal(b1-4)GlcNAc(b1-3)Gal(b1-4)GlcNAc(b1-2)Man(a1-6)]Man(b1-4)GlcNAc(b1-4)[Fuc(a1-6)]GlcNAc
# Summary of the method: as §1
# [17] = target: Gal(b1-4)GlcNAc(b1-3)Gal(b1-4)GlcNAc(b1-3)Gal(b1-4)GlcNAc(b1-3)Gal(b1-4)GlcNAc(b1-2)[Gal(b1-4)GlcNAc(b1-3)Gal(b1-4)GlcNAc(b1-3)Gal(b1-4)GlcNAc(b1-3)Gal(b1-4)GlcNAc(b1-6)]Man(a1-6)[Gal(b1-4)GlcNAc(b1-3)Gal(b1-4)GlcNAc(b1-3)Gal(b1-4)GlcNAc(b1-3)Gal(b1-4)GlcNAc(b1-2)Man(a1-3)]Man(b1-4)GlcNAc(b1-4)[Fuc(a1-6)]GlcNAc
# Summary of the method: as §1
# [18] = target: Gal(b1-4)GlcNAc(b1-3)Gal(b1-4)GlcNAc(b1-3)Gal(b1-4)GlcNAc(b1-3)Gal(b1-4)GlcNAc(b1-3)Gal(b1-4)GlcNAc(b1-2)Man(a1-3)[Gal(b1-4)GlcNAc(b1-3)Gal(b1-4)GlcNAc(b1-3)Gal(b1-4)GlcNAc(b1-3)Gal(b1-4)GlcNAc(b1-3)Gal(b1-4)GlcNAc(b1-2)Man(a1-6)]Man(b1-4)GlcNAc(b1-4)GlcNAc
# Summary of the method: as §1
# [19] = target: Gal(b1-4)GlcNAc(b1-3)Gal(b1-4)GlcNAc(b1-6)[Gal(b1-3)]GalNAc
# Summary of the method: as §1
# [20] = target: Gal(b1-4)GlcNAc(b1-3)[Gal(b1-4)GlcNAc(b1-6)]Gal(b1-4)GlcNAc
# Summary of the method: as §1
# Gal3S6S(b1-4)GlcNAc = target: Gal3S6S(b1-4)GlcNAc
# Summary of the method: as §1
# Gal6S(b1-3)GlcNAc6S = target: Gal6S(b1-3)GlcNAc6S
# Summary of the method: as §1
# Gal6S(b1-4)Glc = target: Gal6S(b1-4)Glc
# Summary of the method: as §1
# GalNAc(b1-4)GlcNAc = target: GalNAc(b1-4)GlcNAc
# Summary of the method: as §1
# GalNAc3S(b1-4)GlcNAc = target: GalNAc3S(b1-4)GlcNAc
# Summary of the method: as §1
# GalNAc3S(b1-4)GlcNAc3S = target: GalNAc3S(b1-4)GlcNAc3S
# Summary of the method: as §1
# [21] = target: GalNAc3S(b1-4)[Fuc(a1-3)]GlcNAc
# Summary of the method: as §1
binder,measurement,setting,value
"SfaEH (Escherichia coli), Q1RDG5 (protein) LLCRNNQTGQVFNSGDTSFRVNVSPVVQYDKSISVLDLSQLVSCQNEDSTGQNYDYLKILKGSGFSPALDTKTYGRLDFTSRPTGYARQLPLQFDLQVTEAFYQYGVWKPFPAKLYLYPAPGVFGKVINNGDLLATLYVNKFSTKGQEAGERNFTWRFYATNDVYIQTGTCRVSSNNVKVDLPSYPGGPVTVPLTVRCDQTQSVSYTLSGPVTGSGNTVFANTAASGSGGVGIQLSDNVGPVPAGQPRSLGQVGSSPVSLGLKASYALTGQASPTPGAVQSVINVTFSYN",glycan array binding signal (z-score),Fuc(a1-2)Gal,-0.532
same,glycan array binding signal (z-score),[1],-0.413
same,glycan array binding signal (z-score),[2],1.21
same,glycan array binding signal (z-score),[3],-0.238
same,glycan array binding signal (z-score),[4],1.77
same,glycan array binding signal (z-score),[5],-0.531
same,glycan array binding signal (z-score),[6],0.037
same,glycan array binding signal (z-score),[7],-0.018
same,glycan array binding signal (z-score),[8],-0.503
same,glycan array binding signal (z-score),[9],-0.23
same,glycan array binding signal (z-score),[10],3.4
same,glycan array binding signal (z-score),[11],0.274
same,glycan array binding signal (z-score),[12],-0.638
same,glycan array binding signal (z-score),[13],1.56
same,glycan array binding signal (z-score),[14],0.732
same,glycan array binding signal (z-score),[15],0.382
same,glycan array binding signal (z-score),[16],-0.08
same,glycan array binding signal (z-score),[17],3.01
same,glycan array binding signal (z-score),[18],2.05
same,glycan array binding signal (z-score),[19],-0.15
same,glycan array binding signal (z-score),[20],0.131
same,glycan array binding signal (z-score),Gal3S6S(b1-4)GlcNAc,2.12
same,glycan array binding signal (z-score),Gal6S(b1-3)GlcNAc6S,-0.513
same,glycan array binding signal (z-score),Gal6S(b1-4)Glc,-0.148
same,glycan array binding signal (z-score),GalNAc(b1-4)GlcNAc,-0.125
same,glycan array binding signal (z-score),GalNAc3S(b1-4)GlcNAc,-0.199
same,glycan array binding signal (z-score),GalNAc3S(b1-4)GlcNAc3S,0.153
same,glycan array binding signal (z-score),[21],2.28
